The results in this text go back to PubChem BioAssay.

Calls of active or inactive are those of the source. Unless noted, the rule behind the calls is not given here.

A short description of experiment [1]: resazurin metabolic signal in HepG2 cells – cell-based, resazurin fluorescence, 24 h, PK04 Diversity Set, profiling panel (AID 1172). Particulars: HepG2 viability, higher = more signal.
Experiment [2] can be described thus: budding yeast growth changes without added modifier – OD600, strain BY4716, 24 h, basal condition, primary screen (AID 1173). Particulars: S. cerevisiae BY4716 growth, OD600, 24 h; higher = more signal, called active from +8 up or from −8 down.
Experiment [3] can be described thus: viability profiling in MM1S myeloma cells – cell-based, resazurin fluorescence, basal, 24 h, PK04 Diversity Set, profiling panel (AID 1174).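 Note: MM1S multiple myeloma cell line.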 Particulars: higher = more signal, called active from +8 up or from −8 down.
In experiment [4] the target is Dihydroorotate dehydrogenase (quinone), mitochondrial (Plasmodium falciparum (isolate 3D7)) (UniProt Q08210). Kind of experiment: inhibition of P. falciparum DHODH – biochemical, C-terminal His tag, absorbance 600 nm, primary screen (AID 1175).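 Note: recombinant parasite enzyme with a five histidine tag at its C terminus.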 Particulars: PfDHODH enzyme, DCIP absorbance 600 nm; higher = more signal, called active from +8 up or from −8 down.
A short description of experiment [5]: inhibition of PAO1 biofilm formation – strain PAO1, LB-PBS medium, absorbance 600 nm, primary screen (AID 1176). Particulars: P. aeruginosa PAO1 growth/biofilm, A600, 12 h; higher = more signal.
The nature of experiment [6]: growth modulation of vineyard yeast isolate – strain RM11-1a, OD600, basal, 24 h, primary screen (AID 1177).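 Note: cultures grown under basal conditions with no added stressor.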 Particulars: S. cerevisiae RM11-1a growth, OD600, 24 h; higher = more signal, called active from +8 up or from −8 down.
Experiment [7] can be described thus: growth of efflux-deficient E. coli DRC39 – strain DRC39, OD650, 24 h, E. coli filamentation inducers, primary screen (AID 1178).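 Note: growth measured as culture turbidity by optical density at 650 nm.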 Particulars: E. coli DRC39 acrAB, higher = more signal, called active from +8 up or from −8 down.
Experiment [8] in a line: growth of efflux-deficient E. coli DRC39 – strain DRC39, OD650, 48 h, E. coli filamentation inducers, primary screen (AID 1179).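 Note: screen aims at cell division blockers that make cells filament.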 Particulars: E. coli DRC39 delta-acrAB growth, higher = more signal, called active from +8 up or from −8 down.
The nature of experiment [9]: viability profiling in RPMI8226 myeloma cells – cell-based, resazurin fluorescence, basal, 24 h, PK04 Diversity Set, profiling panel (AID 1180).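 Note: RPMI8826 multiple myeloma cell line at 5000 cells per well.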 Particulars: higher = more signal. (Resazurin is reduced to fluorescent resorufin, in cell work by metabolically active cells.)
The target of experiment [10] is E3 ubiquitin-protein ligase XIAP (Homo sapiens) (UniProt P98170). Kind of experiment: small molecules binding XIAP protein – biophysical, small-molecule microarray, fluorescence 635 nm, primary screen (AID 1181).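 Note: score merges 667 nm emission and signal to noise over triplicate slides.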 Particulars: higher = more signal.
Experiment [11] relates to XIP peptide (Xip251-270) binding. Kind of experiment: XIP fragment 251-270 binding compounds – biochemical, small-molecule microarray, fluorescence 635/667 nm, 0.1 µg/mL protein, primary screen (AID 1182). Particulars: fluorescent protein binding, 635 nm, higher = more signal, called active from +8 up or from −8 down.
For experiment [12], the system named is XIP peptide (Xip251-270). Kind of experiment: compounds binding XIP fragment 251-270 – biochemical, small-molecule microarray, fluorescence 635/667 nm, 0.5 µg/mL protein, primary screen (AID 1183). Particulars: fluorescence 635 nm, higher = more signal.
Experiment [13] is described as follows: blood-stage malaria parasite viability loss – strain 3D7, DAPI fluorescence, 100 nL, primary screen (AID 1184).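 Note: parasites grown inside human red blood cells in medium with human serum.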 Particulars: P. falciparum 3D7 growth, 3 d, higher = more signal.
The target of experiment [14] is Homeobox protein Hox-A13 (Mus musculus) (UniProt Q62424). Kind of experiment: disruptors of Hoxa13 oligonucleotide interaction – biochemical, fluorescence polarization, labeled oligonucleotide, primary screen (AID 1185). Particulars: Hoxa13:DNA binding, 15 min, higher = more signal, called active from +8 up or from −8 down. In general terms: Polarisation of emitted light reports the rotation of a fluorescent probe.

The nature of experiment [15]: blockers of DNA damage checkpoint Chk1 activation – imaging, HeLa, hydroxyurea, phospho-Chk1 antibody, percent positive cells, primary screen (AID 1186). Particulars: hydroxyurea-induced phospho-Chk1 immunofluorescence imaging, higher = more signal.
A short description of experiment [16]: blockers of DNA damage checkpoint Chk1 activation – imaging, HeLa, hydroxyurea, phospho-Chk1 nuclear intensity, primary screen (AID 1187). Particulars: hydroxyurea-induced phospho-Chk1 immunofluorescence imaging, higher = more signal.

Chain of Homeobox protein Hox-A13 (Mus musculus) (Q62424 whole entry, looked up): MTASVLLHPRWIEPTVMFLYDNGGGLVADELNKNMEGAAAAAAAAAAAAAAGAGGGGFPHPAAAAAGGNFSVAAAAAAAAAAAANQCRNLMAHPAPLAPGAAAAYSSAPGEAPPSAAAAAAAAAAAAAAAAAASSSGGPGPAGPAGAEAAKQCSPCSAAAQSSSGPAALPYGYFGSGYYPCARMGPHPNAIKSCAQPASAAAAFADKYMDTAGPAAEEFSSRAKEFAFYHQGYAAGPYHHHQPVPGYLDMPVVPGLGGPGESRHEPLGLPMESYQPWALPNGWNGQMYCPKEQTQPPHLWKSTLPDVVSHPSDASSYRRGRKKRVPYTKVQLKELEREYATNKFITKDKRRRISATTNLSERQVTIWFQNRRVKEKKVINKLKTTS
Chain of E3 ubiquitin-protein ligase XIAP (Homo sapiens) (P98170 whole entry, looked up, the tested form may be a part): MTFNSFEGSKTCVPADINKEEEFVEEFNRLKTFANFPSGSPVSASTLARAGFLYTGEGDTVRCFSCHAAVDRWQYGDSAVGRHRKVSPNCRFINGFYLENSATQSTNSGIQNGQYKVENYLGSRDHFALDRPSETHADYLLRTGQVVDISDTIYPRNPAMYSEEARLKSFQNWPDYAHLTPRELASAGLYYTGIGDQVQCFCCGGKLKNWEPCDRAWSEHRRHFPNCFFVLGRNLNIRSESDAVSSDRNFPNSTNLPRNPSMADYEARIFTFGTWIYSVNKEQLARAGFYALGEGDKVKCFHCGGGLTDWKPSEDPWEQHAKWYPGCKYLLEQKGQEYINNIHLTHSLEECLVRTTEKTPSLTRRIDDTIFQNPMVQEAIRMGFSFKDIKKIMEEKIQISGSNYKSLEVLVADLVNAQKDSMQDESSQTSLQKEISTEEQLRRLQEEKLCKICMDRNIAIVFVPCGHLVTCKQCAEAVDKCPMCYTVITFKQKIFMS
Chain of Dihydroorotate dehydrogenase (quinone), mitochondrial (Plasmodium falciparum (isolate 3D7)) (Q08210 whole entry, looked up): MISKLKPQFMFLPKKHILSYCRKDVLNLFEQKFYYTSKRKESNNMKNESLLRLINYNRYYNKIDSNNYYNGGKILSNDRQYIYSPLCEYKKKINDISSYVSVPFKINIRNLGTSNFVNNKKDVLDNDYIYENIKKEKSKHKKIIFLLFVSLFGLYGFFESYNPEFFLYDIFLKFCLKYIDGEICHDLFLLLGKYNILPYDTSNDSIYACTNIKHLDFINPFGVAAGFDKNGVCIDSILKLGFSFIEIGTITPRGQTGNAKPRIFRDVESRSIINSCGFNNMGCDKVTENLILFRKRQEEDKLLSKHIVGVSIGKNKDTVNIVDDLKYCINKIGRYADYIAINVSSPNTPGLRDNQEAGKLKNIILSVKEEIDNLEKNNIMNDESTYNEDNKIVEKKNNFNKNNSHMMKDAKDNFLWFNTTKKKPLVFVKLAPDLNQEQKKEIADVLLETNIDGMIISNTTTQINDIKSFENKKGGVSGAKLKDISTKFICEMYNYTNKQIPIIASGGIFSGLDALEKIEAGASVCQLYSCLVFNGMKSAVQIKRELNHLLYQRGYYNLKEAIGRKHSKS

As for `COCC(=C=CC[C@@H](O)c1ccc(OCCO)cc1)CCO`, the z-score in experiment [1] is 1.37; in [2] it was -0.896 (inactive); in experiment [3], 1.1 (inactive); in experiment [5], 0.424 (inactive); in experiment [6], 0.453 (inactive); in experiment [7], 1.41 (inactive). Moreover, the z-score in experiment [8] is 1.23 (inactive); in [9], 2.08; in [13] it was -1.46; in experiment [14], -3.22 (inactive); in [15], -0.321 (inactive); in [16], 0.301 (inactive). The composite z-score in [4] is -0.789 (inactive); in [10] it was -0.0949; in experiment [11], 0.474 (inactive); in [12], 0.429.
As to `Cc1ccc(C(C)CC(O)C2C=CC3C(=O)N(c4ccccc4)C(=O)C3N2Nc2ccc(C#N)cc2)o1` (centres undefined), the z-score in experiment [1] is -0.793; in [2] it was -17.1 (active); in experiment [3] it was -3.76 (inactive); in [5], 0.0616 (inactive); in experiment [6] it was -20.8 (active); in experiment [7], 0.431 (inactive). Besides, the z-score was 1.14 (inactive) in experiment [8]; -5.62 in [9]; 0.25 in experiment [13]; -3.75 (inactive) in [14]; 0.124 (inactive) in experiment [15]; 0.222 (inactive) in experiment [16]. The composite z-score was -1.79 (inactive) in experiment [4], 0.0204 in experiment [10], 0.662 (inactive) in experiment [11] and 0.322 in experiment [12].
Take `CC(C)CNC(=O)[C@@]1(c2ccc([N+](=O)[O-])cc2)CC(=O)N(C2CCCCC2)[C@@H]1c1ccc(CO)cc1`: the z-score was 0.0751 in [1]; -1.68 (inactive) in [2]; 1.17 (inactive) in experiment [3]; -0.301 (inactive) in experiment [5]; -0.377 (inactive) in experiment [6]; 0.637 (inactive) in experiment [7]. In addition, the z-score in experiment [8] is 0.0367 (inactive); in experiment [9], 1.12; in experiment [13], -0.672; in experiment [14], -2.24 (inactive); in experiment [15], 0.0803 (inactive); in [16] it was 0.515 (inactive). The composite z-score in experiment [4] is -0.0682 (inactive); in [10], 0.14; in experiment [11], 0.32 (inactive); in experiment [12], 0.104.
Consider `C=C(C)[C@@H]1CC=C(C(O)C2C=CC3C(=O)N(c4ccccc4)C(=O)C3N2Nc2ccc(C#N)cc2)CC1` (some centres undefined), for which the z-score in experiment [1] was -1.12; in experiment [2], -0.111 (inactive); in experiment [3], -0.591 (inactive); in experiment [5], 1.8 (inactive); in [6], 0.556 (inactive); in experiment [7], -0.688 (inactive). The z-score was -0.906 (inactive) in [8]; 0.0852 in experiment [9]; 0.807 in experiment [13]; 1.21 (inactive) in experiment [14]; -0.169 (inactive) in experiment [15]; 0.008 (inactive) in experiment [16]. In addition, the composite z-score in experiment [4] is 0.0143 (inactive); in experiment [10], 0.169; in [11], 0.476 (inactive); in experiment [12] it was 0.642.
On to `[N-]=[N+]=NCc1ccccc1[C@@H]1OC(c2ccc(OCCCO)cc2)=N[C@]1(Cc1ccccc1N=[N+]=[N-])C(=O)N1CCCCC1`, for which the z-score in [1] was 0.56; in experiment [2], -0.139 (inactive); in [3] it was -1.98 (inactive); in [5], 0.327 (inactive); in [6] it was 1.09 (inactive); in experiment [7] it was -0.0949 (inactive). The z-score is 0.599 (inactive) in experiment [8]; -2.88 in [9]; -2.16 in [13]; -1.44 (inactive) in experiment [14]; -0.234 (inactive) in experiment [15]; -0.0332 (inactive) in experiment [16]. Besides, the composite z-score in experiment [4] was 0.303 (inactive); in [10], 0.172; in experiment [11] it was 0.111 (inactive); in [12], 0.724.
In the case of `C=CCNC(=O)[C@@H]1[C@H]2C(=O)O[C@H](c3ccccc3)[C@H](c3ccccc3)N2[C@H](c2ccc(O)cc2)[C@@]12C(=O)N(C(=O)OCCOC)c1ccc(C#CCCO)cc12`, the z-score in experiment [1] was 0.02; in experiment [2], -0.363 (inactive); in experiment [3] it was -1.12 (inactive); in experiment [5], 0.249 (inactive); in experiment [6], 0.782 (inactive); in experiment [7], 0.37 (inactive). Besides, the z-score in experiment [8] was 0.479 (inactive); in experiment [9], -0.299; in experiment [13], 1.05; in experiment [14], -3.19 (inactive); in [15], 0.116 (inactive); in [16] it was -0.365 (inactive). For the same molecule, the composite z-score is -0.855 (inactive) in [4], -0.0749 in [10], 2.07 (inactive) in experiment [11] and 0.749 in [12].
As for `O=C1OCCC=C[C@H]2OC34C=CCN(c5ccc(Cl)cc5)C(=O)[C@H]3N(CCCCCCO)C(=O)[C@@H]4C12` (some centres undefined), the z-score was 0.546 in experiment [1]; -0.247 (inactive) in experiment [2]; 1.35 (inactive) in [3]; -0.786 (inactive) in experiment [5]; 0.311 (inactive) in [6]; 1.38 (inactive) in [7]. For the same molecule, the z-score in experiment [8] is 1.74 (inactive); in experiment [9], 1.23; in experiment [13], -0.278; in experiment [14] it was -5.62 (inactive); in experiment [15], -0.301 (inactive); in experiment [16] it was 0.116 (inactive). In addition, the composite z-score was -0.477 (inactive) in [4], -0.474 in experiment [10], 0.43 (inactive) in experiment [11] and -0.619 in experiment [12].
Take `CO[C@H]1O[C@H](CO)[C@@H](OC(=O)Nc2ccc(C#N)cc2)[C@@H]2OC(=O)[C@H](Cc3cccc(Br)c3)C/C=C/C[C@@H](Cc3cccc(Br)c3)C(=O)O[C@@H]12`: the z-score is -1.39 in [1]; -0.253 (inactive) in [2]; -3.14 (inactive) in experiment [3]; 1.23 (inactive) in experiment [5]; 0.99 (inactive) in experiment [6]; 0.295 (inactive) in [7]. Moreover, the z-score in experiment [8] is 0.432 (inactive); in experiment [9] it was -2.37; in experiment [13], -1.47; in [14], 1.1 (inactive); in experiment [15] it was -0.353 (inactive); in experiment [16] it was -0.388 (inactive). Further, the composite z-score was -0.631 (inactive) in [4], -0.355 in experiment [10], 0.685 (inactive) in experiment [11] and 0.254 in [12].
Consider `CO[C@H]1O[C@H](CO)[C@@H](OC(=O)CCc2ccccc2)[C@H](OC(=O)c2cc3ccccc3[nH]2)[C@H]1OC(=O)c1cc2ccccc2[nH]1`, for which the z-score in experiment [1] was -1.4; in [2], -1.14 (inactive); in experiment [3], -2.09 (inactive); in experiment [5], 1.38 (inactive); in experiment [6], 0.033 (inactive); in experiment [7], 0.367 (inactive). Besides, the z-score in experiment [8] is 1.2 (inactive); in experiment [9] it was -2.49; in experiment [13], -1.03; in [14], -0.797 (inactive); in experiment [15], -0.616 (inactive); in experiment [16], -1.27 (inactive). The composite z-score in experiment [4] is -1.62 (inactive); in experiment [10] it was -0.156; in experiment [11], 0.983 (inactive); in experiment [12] it was 0.637.
